NS1 function inh: blocks influenza NS1 protein function. Potency, µM (highest dose often 46.1 µM), inactives show top-dose activity, positive = more growth. 270,000 tested, 0.4% active; calls by dose curve; further: potency means the concentration at half of the fitted maximal effect; actives are rising curves; nearly all actives have a fitted effect of over 50% in size
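Recovery from NS1-induced slow growth read by OD600 in budding yeast switched to galactose assay medium (pH 6.0, -URA) at 1:100 dilution. Compound 23 nl per well; the matching strain lacking NS1 serves as control.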
Shiga inhibitor: inhibitors of Shiga toxin in Vero cells | inhibition, % at 38.7 µM | 290,000 tested, 9.2% active | Vero cells, Shiga toxin protein synthesis inhibition reporter | AID 2315; in the data active means inhibition mostly above about 28%, no sharp cut-off; inactive means mostly below about 43%; further: 0% is about no effect
Pf growth 96h: P. falciparum growth inhibition at 96 hour, primary screen for plastid delayed-death inhibitors. 320,000 tested, 6.9% active. P. falciparum luciferase reporter growth, 96 h. Potency, µM (titrated, usually from 28.7 µM), for the others: at the top dose activity change, negative = inhibition, hits mostly inhibitors; further: potency means the concentration at half of the fitted maximal effect; on the % scale 0 is the no-effect control and ±100 the full control effect
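Two parasite generations (96 h, 37 C, 5% CO2) of compound exposure in infected erythrocytes (0.05% parasitemia, 2% hematocrit). Luciferase-reporter P. falciparum; decreased luminescence indicates inhibited growth, aimed at apicoplast-acting delayed death.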
Pf growth 48h: inhibits P. falciparum growth in the first generation, 48 h; P. falciparum luciferase growth in erythrocytes, 48 h; Potency, µM (top dose mostly 28.7 µM), without a hit: at the highest dose activity change, negative = inhibition, hits mostly inhibitors; 310,000 tested, 5.9% active; AID 504832; further: potency means the concentration at half of the fitted maximal effect; on the % scale 0 is the no-effect control and ±100 the full control effect
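Luciferase-expressing P. falciparum in infected erythrocytes (2% hematocrit, 0.1% parasitemia final) in RPMI 1640/0.5% Albumax were exposed to compound for 48 hours at 37 C, 5% CO2; growth read as luminescence.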
FBPA Giardia inh: Giardia lamblia aldolase inhibition. A8B2U2. purified Giardia FBPA. Potency, µM (highest dose often 59.6 µM), without a hit: at the top dose activity, negative = inhibition, hits mostly inhibitors. 290,000 tested, 0.71% active; further: potency means the concentration at half of the fitted maximal effect; on the % scale 0 is the no-effect control and ±100 the full control effect; nearly all actives have a fitted effect of over 55% in size
Target sequence (A8B2U2 whole entry, looked up): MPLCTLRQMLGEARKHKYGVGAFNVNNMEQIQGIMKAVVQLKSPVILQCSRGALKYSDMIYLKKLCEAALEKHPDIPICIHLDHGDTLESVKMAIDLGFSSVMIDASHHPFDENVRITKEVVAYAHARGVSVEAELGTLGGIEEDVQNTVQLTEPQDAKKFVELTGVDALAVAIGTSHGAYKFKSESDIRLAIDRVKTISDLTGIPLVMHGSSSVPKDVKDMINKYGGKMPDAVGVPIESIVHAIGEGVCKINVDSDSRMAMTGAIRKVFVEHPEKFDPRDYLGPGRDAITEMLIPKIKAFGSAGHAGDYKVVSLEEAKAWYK
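Giardia FBPA (40 nM reagent) was preincubated 10 min at RT with compound (up to 57.5 uM final), then substrate plus GAPDH/TPI/NAD/arsenate coupling system with diaphorase/resazurin was added; resorufin fluorescence (525/598 nm) was read after 20 min.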
Cycloheximide cs: counter-screen for Shiga toxin inhibitors: cycloheximide protein synthesis inhibition; cell reporter, cycloheximide protein synthesis inhibition counterscreen; max response, %; 300,000 tested, 12% active; AID 2314; in the data active means max response mostly above about 13%, no sharp cut-off; inactive means mostly below about 14%; further: read at 38.3 µM for the half of the compounds with a filed dose; 0% is about no effect
The depositor's hits bear a star; i = inactive; ? = inconclusive; . = no result given; [ ] = remark or other dose. Hits are enriched below; roughly 21% of the tested compounds scored in any of these assays. Unless noted, the call rests on the fitted dose curve; in most records, active means well fitted curve in the direction sought with a large enough effect; inconclusive means small, poorly fitted or top-dose-only effect, or another doubt; inactive means no such curve, though single readings can be large; an effect the other way counts as inactive or inconclusive.

SMILES	NS1 function inh	Shiga inhibitor	Pf growth 96h	Pf growth 48h	FBPA Giardia inh	Cycloheximide cs
CN(C)C(=O)c1ccc(Nc2nc(-c3cccs3)nc3ccccc23)cc1	-5%	24	10µM*	10µM*	-10%	6
COc1cc(OC)cc(C(=O)Nc2ccccc2-c2nnn(CC(=O)Nc3cc(C)on3)n2)c1	3%	-9	-38%	?	9%	-2
CC(C)c1ccc(NC(=O)C(c2ccc3c(c2)OCO3)N2CCN(C(=O)c3ccco3)CC2)cc1 (configuration not stated)	-38%	7	23%	?	-5%	14
COc1ccccc1N(C(=O)CCl)c1cn(C(C)=O)c2ccccc12	3%	17	?	?	1%	11
C=CCOc1ccc(CNCCc2ccc(S(N)(=O)=O)cc2)cc1	.	-14	-12%	-8%	-1%	-4
O=C(N/N=C/c1cccc([N+](=O)[O-])c1)c1cccc2cc[nH]c12	.	58*	-1%	48%	3%	29*
Cc1nc2c(cnn2-c2ccccc2Cl)c(=O)n1-c1ccc(C(C)C)cc1	-84%	-4	2.6µM*	.	-5%	-3
CC(=O)n1cc(N(C(=O)CCl)c2ccc(Cl)cc2)c2ccccc21	-78%	61*	?	2.3µM*	-9%	27*
CCCCc1nc2c(c3c1C[C@H](C)OC3)CN(C(=O)Cc1cccs1)CC2	.	.	.	.	4%[12.9 µM]	.
CCOC(=O)NC(=O)CN1C(=O)NC(C)(c2ccccc2)C1=O (configuration not stated)	6%	-9	1.9µM*	24%	13%	7
C=CCNCCOCCOc1ccccc1-c1ccccc1	5%	97*	130%	?	19%	20*
Cc1ccccc1NS(=O)(=O)c1ccc2[nH]cc(C(=O)NC3CCCCC3)c(=O)c2c1	.	.	12µM*	12µM*	.	.
CCC(C)Nc1nc(-c2ccc3c(c2)NC(=O)CO3)cs1 (configuration not stated)	14%	50*	-2%	94%	?	28
COc1cccc(NC(=O)C(=O)NCc2ccncc2)c1	1%	78*	-26%	110%	4%	29*
Cc1noc(C)c1-c1ccc2ncnc(NCc3ccc(Br)cc3)c2c1	.	28	.	.	-1%	27
CCN(CC)CCCNc1oc(/C=C/c2ccccc2)nc1C#N	1%	24	1%	2%	-5%	22*
O=C(CSc1nnnn1-c1ccc(F)cc1)c1ccc(O)c(O)c1	.	58	?	-25%	?	38*
COc1ccc(-c2nn(-c3ccccc3)cc2C(=O)N2CCN(S(=O)(=O)c3cccc(F)c3)CC2)cc1	.	.	?	10µM*	.	.
OC[C@@H](O)C(O)[C@H](O)[C@@H](O)CO (some centres not stated)	.	-3	.	.	6%	-3
CCc1ccc(OC(=O)c2cncc(Br)c2)cc1	-3%	22	?	9%	6%	18*
CC(C)(C)c1ccc(C2=CSC3=NCCN23)cc1	-9%	-4	0.26µM*	?	?	-4
CCOC(=O)Cn1c(=O)oc2cc(S(=O)(=O)NCCC(C)C)ccc21	-11%	-10	?	.	2%	-3
CN1CC2=Cc3ccccc3OC23Oc2ccccc2C=C3C1	-11%	-3	12µM*	9.3µM*	?	3
Cn1cccc1Cc1nnc(SCC(=O)N2CCc3ccccc32)n1CCc1ccccc1	1%	11	?	13µM*	0%	-3
COc1ccc(S(=O)(=O)NNc2nc(C)cc(C)n2)cc1[N+](=O)[O-]	14%	7	?	2%	.	-1
SMILES	NS1 function inh	Shiga inhibitor	Pf growth 96h	Pf growth 48h	FBPA Giardia inh	Cycloheximide cs
COc1ccc(/C=C/c2nc(C#N)c(NCCN(C)C)o2)cc1OC	-9%	2	1%	5%	-2%	2
CCc1ccc(NCCC(=O)c2ccc(Cl)cc2)cc1	-4%	-6	57%	2%	.	-1
COc1ccccc1OCCSc1nc2ccccc2n1CC(N)=O	-2%	-13	18%	38%	6%	-3
COc1ccc2nc(N3CCOCC3)cc(C)c2c1	-2%	61*	315%	.	3%	33*
C#CCNC(=O)/C=C/c1ccc(OC)cc1	22%	59*	124%	131%	-4%	40*
Nc1ccc2c(c1)C(=O)C(=O)c1ccccc1-2	-211%	-28	?	.	?	-9
COc1ccc(NC(=O)NC2CCCCCCC2)cc1OC	-5%	48	?	34%	2%	39*
Cc1ccc(Cl)cc1Nc1nc(-c2sc(NC(=O)c3cccc(Cl)c3)nc2C)cs1	-17%	-3	?	?	0%	11
CCn1c(CSc2ncccn2)nnc1SCC(=O)N1CCCCC1	-1%	-6	16%	17%	1%	5
CCCCNc1ncnc2c1cnn2-c1ccccc1	-99%	92*	12µM*	117%	-15%	61*
CN(C)c1ccc(NC(=O)N2CCOCC2)cc1	25%	72*	?	6.6µM*	?	39*
CCN1CCCC1CNC(=O)Cn1cnc2sc(C)c(S(=O)(=O)N3CCC(C)CC3)c2c1=O (configuration not stated)	0%	-1	6.6µM*	-2%	-2%	-4
O=C(N[C@H]1CCC(=O)N([C@H](CSc2ccccc2)Cc2ccccc2)CC1)OCc1ccccc1	-13%	10	8.3µM*	?	-8%	7
Cn1c(Cc2ccccc2)nnc1SCC(=O)Nc1ccc(N2CCOCC2)cc1	3%	0	195%	-8%	6%	10
CC(C)N(C(=O)CSc1nc2ccccc2n1Cc1ccc(F)cc1)C(C)C	-26%	-6	27%	4.7µM*	-7%	9
O=C1CS/C(=N\NC(=O)c2ccccc2)N1	-1%	-5	?	?	?	-1
CCSc1ccc([C@@H]2[C@@H]3C(=O)N(C)C(=O)[C@@H]3[C@]3(C(=O)OC)CCCCN23)cc1	.	.	?	8.3µM*	.	.
Cc1ccc(NC(=O)Cn2nnc(C(=O)NCCc3ccccc3)c2N)c(C)c1	0%	-9	0%	49%	0%	9
COc1ccc(N2CCN(C(=O)COC(=O)COc3ccc(C#N)cc3)CC2)cc1	.	.	18%	0%	.	.
CCC1(c2ccc(O)cc2)NC(=O)N(C)C1=O (configuration not stated)	.	-13	.	.	2%	-1
COc1cc(C2CC(c3ccccc3)=NN2c2ccccc2)ccc1OCC(=O)O (configuration not stated)	11%	-1	?	2%	5%	-5
O=c1[nH]n(CC2COC3(CCCCC3)O2)c(=O)c2ccccc12 (configuration not stated)	-6%	43*	8.3µM*	58%	1%	33*
COc1ccnc(CSC(N)=Nc2cccc(C(F)(F)F)c2)c1	-45%	42	?	?	?	25*
CCN(CC)C(=O)Oc1cc(COC)nc(-c2ccccc2)n1	-11%	-12	?	10µM*	0%	1
